Screens as filed in PubChem BioAssay.
An excerpt weighted towards active compounds, which were near 32% of everything screened.
PostGolgi yeast: growth inhibition of a yeast mutant, post-Golgi transport screen; post-Golgi transport phenotypic cell assay; inhibition, % at 10 µM; 0.9% of 98,000 active;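 further: yeast cells grown in 1536-well plates; yeast grown about 18 h at 30C before absorbance read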
CYP2C19 inhib: inhibitors of human CYP2C19; P33261; CYP2C19 Supersomes, luciferin-H EGE luminescence, 30 min; inhibition, % at 5 µM; 21% of 96,000 active; AID 778;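 active means CYP2C19 inhibition above a set limit at 5 µM in the primary screen, cut at about 50% in these data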
Target sequence (P33261 whole entry, looked up): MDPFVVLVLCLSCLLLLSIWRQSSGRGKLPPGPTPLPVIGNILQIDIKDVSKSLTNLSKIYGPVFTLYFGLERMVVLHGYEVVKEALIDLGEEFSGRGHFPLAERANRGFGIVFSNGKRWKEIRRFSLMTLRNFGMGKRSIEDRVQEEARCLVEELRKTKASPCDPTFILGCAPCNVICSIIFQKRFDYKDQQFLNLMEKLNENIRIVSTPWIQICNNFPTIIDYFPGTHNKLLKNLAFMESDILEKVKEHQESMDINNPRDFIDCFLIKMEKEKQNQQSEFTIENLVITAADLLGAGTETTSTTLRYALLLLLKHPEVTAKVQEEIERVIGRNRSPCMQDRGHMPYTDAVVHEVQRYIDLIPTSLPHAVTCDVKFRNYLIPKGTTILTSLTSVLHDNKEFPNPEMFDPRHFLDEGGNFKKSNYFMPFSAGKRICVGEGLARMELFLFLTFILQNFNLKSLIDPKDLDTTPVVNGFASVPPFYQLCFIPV
CYP2C19 act: increases human CYP2C19 enzyme activity; 96,000 tested, under 10 active; recombinant CYP2C19, luciferin-H EGE luminescence; stronger effect = higher value; 0 = fully inhibited enzyme, 1 = untreated enzyme; activation factor at 5 µM; P33261;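 active means activation factor of at least 2 at 5 µM in the primary screen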
CYP2C9 act: increases human cytochrome P450 2C9 activity; activation factor at 5 µM; 1.4% of 96,000 active; AID 1024; recombinant CYP2C9, luciferin-H conversion, luminescence; stronger effect = higher value; factor 1 = untreated enzyme, 0 = blocked; P11712;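 active means activation factor of 2 or more for CYP2C9 at a 5 µM dose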
CYP2C9 inhib: blocks human cytochrome P450 2C9; AID 777; 20% of 96,000 active; P11712; CYP2C9 Supersomes, luciferin-H conversion, luminescence; inhibition, % at 5 µM;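 active means blocking of liver enzyme CYP2C9 beyond about 50% at 5 µM, limit read from the data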
PostGolgi ctrl: inhibits growth of the yeast control strain; efflux-deficient yeast background strain, growth absorbance A615, 16 h; inhibition, % at 10 µM; 5% of 98,000 active
Of the large screens only hits and unclear results are named; the others gave an inactive call. Unless noted, no stated cut-off is given here; in the data, active means inhibition above about 30%; inactive means the rest.

CNC(=O)c1ccc(-c2sc3nc(N4CCOCC4)c4c(c3c2N)CCCC4)o1	CYP2C19 inhib 92, CYP2C9 inhib 94
c1coc(-c2nc3c([nH]2)CCc2nonc2-3)c1	none
C=CCNc1cc(C(F)(F)F)nc(-c2ccccn2)n1	none
CCc1ccc(OC)c(S(=O)(=O)Nc2ccccc2C)c1	CYP2C9 inhib 73.3
COC(=O)c1cc(OC)c(OC)cc1-n1cnc2cc(OC)c(OC)cc2c1=O	none
COc1ccc(CNC(=S)Nc2cc(C)cc(C)c2)cc1	CYP2C9 act 2
O=C(Cn1nc(-c2ccccc2)c2ccccc2c1=O)Nc1ccccn1	none
O=C(NCCCN1CCN(c2ccccc2F)CC1)C1CCCN(S(=O)(=O)c2cnc[nH]2)C1 (stereo not given)	none
COc1cc(C(=O)N(Cc2cc3cc(C)ccc3[nH]c2=O)CC2CCCO2)cc(OC)c1OC (stereo not given)	CYP2C9 inhib 63
COC(=O)[C@H](Cc1ccccc1)NC(=O)Nc1ccc(C)cc1	CYP2C19 inhib 66
O=S(=O)(NCc1cccnc1)c1ccc(Cl)c(Cl)c1Cl	CYP2C19 inhib 88
COc1ccc(CCNC(=O)CCSc2nc(-c3ccco3)cc(C(F)(F)F)n2)cc1OC	CYP2C19 inhib 88, CYP2C9 inhib 91
Cc1ccc(C(=O)N/C(=C\c2ccc(-c3cc(Cl)ccc3Cl)o2)C(=O)NCc2cccnc2)cc1	none (no result: CYP2C19 inhib, CYP2C19 act, CYP2C9 act, CYP2C9 inhib)
COc1ccc(OC)c(S(=O)(=O)N2CCC(C(=O)NCCc3ccccc3)CC2)c1	CYP2C9 act 3.2
COc1ccc(C(OC(=O)c2cccs2)C(=O)NCC2CCCO2)cc1 (stereo not given)	CYP2C19 inhib 63.0
COc1ccc(NC(=O)C(NC(C)=O)C(=O)NCc2ccc(F)cc2)cc1 (stereo not given)	CYP2C19 inhib 53.8
CC(NC(=O)C1C(=O)N(CCO)C2(C)CC1c1ccccc1O2)c1ccccc1 (stereo not given)	none
CCn1c(-c2ccccc2Cl)nn(CC(=O)Nc2ccccc2C)c1=S	CYP2C19 inhib 51
CC(C)(C)NC1=CC(=O)OC12CCCCC2	none
CCCCOc1ccc(C(CC(=O)NC)C(=O)O)cc1 (stereo not given)	none
CC(CN1CCOCC1)OC(=O)c1ccc2c(c1)OCCO2 (stereo not given)	none
Cc1ccc(C)c2c1sc(=NC(=O)CN1C(=O)CCC1=O)n2C	none
CC1CN(c2ccccc2)C(=O)CS1 (stereo not given)	none
CCOC(=O)c1cnn(-c2nc(-c3cccc(F)c3)cs2)c1C(F)(F)F	CYP2C9 inhib 72
CCn1c(SCC(=O)Nc2cccc(NC(=O)c3ccco3)c2)nnc1-c1cccs1	CYP2C19 inhib 55.6, CYP2C9 inhib 64.7
COc1ccc(S(=O)(=O)N2C3CCC2CC(NC(=O)C2CC2)C3)cc1 (stereo not given)	none
Cc1cc(Cl)ccc1NC(=S)Nc1cccnc1	CYP2C19 inhib 54
Cc1ncc([N+](=O)[O-])n1CCOC(=O)Nc1ccc(Cl)c(Cl)c1	none
COCCCn1c2nc3ccccc3nc2c2c(=O)n(Cc3ccccc3Cl)cnc21	none (no result: PostGolgi yeast, PostGolgi ctrl)
COc1ccccc1/C=N/N(C(C)=O)c1nc(-c2ccc(F)cc2)cs1	none
COc1ccc(O)c(-c2cc(-c3cccs3)[nH]n2)c1	CYP2C9 inhib 73.7
c1cn(-c2ncnc3sc4c(c23)CCCC4)cn1	none (no result: PostGolgi yeast, PostGolgi ctrl)
Cc1cc(C(=O)N2CCN(c3ncccn3)CC2)c2cc(F)ccc2n1	none
O=C(/C=C/N1CCOCC1)c1cc2ccccc2o1	CYP2C9 inhib 76.8
Cc1onc(-c2ccccc2)c1C(=O)NCc1ccc2c(c1)OCO2	CYP2C19 inhib 92, CYP2C9 inhib 57
O=C(C1CCC(=O)N1Cc1ccccc1Cl)N1CCN(c2cccc(Cl)c2)CC1 (stereo not given)	none
CC1(C)CC2(CC(C)(C(=O)CSc3nc4ccccc4s3)OC2=O)C(=O)O1 (stereo not given)	none
C=C(C)C1Cc2c(C)nn(-c3nc(C)cc(C)n3)c2C1 (stereo not given)	none
COC(=O)c1ccc(N2CCN(CC(=O)c3ccc(-c4ccccc4)cc3)CC2)c([N+](=O)[O-])c1	CYP2C9 inhib 50
CCN(CC)c1ccc(C=Nc2ccc(N(C)C)cc2)c(O)c1	none
Cc1cc(C)c2c(=O)[nH]c(SCC(=O)c3ccc(C(C)C)cc3)nc2n1	CYP2C9 inhib 51
CCOC(=O)C1C(c2cc(OC)c(OC)c(OC)c2)NC(=S)NC1(O)C(F)(F)F (stereo not given)	none
c1coc(-c2nc3nc4ccccc4nc3n2-c2ccc3c(c2)OCCO3)c1	CYP2C9 inhib 63.5
CC(C)(C)NC(=O)NC(=O)CSc1ncc(C(F)(F)F)cc1Cl	none
Cc1ccccc1OCCCC(=O)Nc1ccccc1C(F)(F)F	CYP2C9 act 2.2
Cc1cc(CN2CCN(CCC#N)CC2)c(O)c(C2(C)CCCCC2)c1	PostGolgi ctrl 59
CC(C)(C)NC(=O)CSc1nnc(NC(=O)CCn2cnc3ccccc3c2=O)s1	none
CCc1nc(N)c(C#N)c(-c2cccnc2)c1C	none
CCCCCn1cnc2sc(-c3ccccc3)cc2c1=O	CYP2C9 inhib 58.3
CCOC(=O)N1CCN(C(=O)CSc2nnc(-c3cccc(OC)c3)o2)CC1	CYP2C9 inhib 54
CCN(CC(=O)NC)S(=O)(=O)c1ccc(C)cc1	none
C=CCn1c(-c2csc3ccccc23)n[nH]c1=S	CYP2C19 inhib 93.1, CYP2C9 inhib 78.2
Cc1csc(CCc2nc(C)cs2)n1	none
Cn1c(=O)oc2cc(S(=O)(=O)N3CCCc4ccccc43)ccc21	none
CCOC(=O)Cc1csc(NC(=O)CN(C)S(=O)(=O)c2cccc3cccnc23)n1	CYP2C19 inhib 90, CYP2C9 inhib 92
O=C(CCCOc1ccc(Cl)cc1)N1CCCCCC1	CYP2C19 inhib 95.4, CYP2C9 inhib 58.7
CCn1c(=N)n(CC(=O)C23CC4CC(CC(C4)C2)C3)c2ccccc21	PostGolgi ctrl 34.7
Cc1ccc(NS(=O)(=O)c2ccc3c(c2)c(=O)n(C)c(=O)n3C)cc1F	CYP2C19 inhib 94, CYP2C9 inhib 92
CCn1cc(C(=O)NC2CCC(C)CC2)c(=O)c2cc(S(=O)(=O)N3CCCCC3)ccc21 (stereo not given)	none
OCC1(CO)COC2(CCCC2)N1	none
COc1ccc(S(=O)(=O)Nc2nc(C(F)(F)F)cs2)cc1	CYP2C9 inhib 98
O=c1[nH]c2cnccc2n1-c1ccccc1	none
CN(c1ccccc1)S(=O)(=O)c1cc(C(=O)c2nccn2C)ccc1Cl	CYP2C19 inhib 99, CYP2C9 inhib 91
CC1SC(=NC(=O)c2ccco2)NC1=O (stereo not given)	none
Cc1ccc(-c2noc(CSc3nnc(Cc4ccccc4)n3-c3ccc(Cl)cc3)n2)cc1	CYP2C19 inhib 84.5, CYP2C9 inhib 83.7, PostGolgi ctrl 36.8
Cc1cc(Cl)ccc1OCCCC(=O)Nc1cccnc1	PostGolgi yeast 34, CYP2C19 inhib 50
